PubChem BioAssay AID1159580 (chemical genetic matrix, 2015)
Hit rate of the full screen: of about 5,500 compounds, about 2,000 (36%) were called active. Not shown: some 18% with an inconclusive outcome. No stated cut-off is given here; in the data, active means normalized growth mostly below about 0.91 (no sharp cut-off); inconclusive means no clear call, values can overlap the other calls; inactive means mostly above about 0.92. Some of the results follow.

Experiment: chemical genetic growth profiling, strain panel (AID 1159580);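 further: tested at 20 µM; growth read once vehicle control cultures reached saturation at 30 °C; 1 = growth at the plate median or of vehicle wells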
Conditions: S. cerevisiae deletion strains, growth OD

Measured: normalized growth

C=C1CCC(OC(C)=O)/C(C)=C/C[C@@H]2[C@@H]1CC2(C)C (some centres undefined)
inactive: locus YAL021C, strain ccr4, stronger effect = lower value 1.01 | locus YAL026C, strain drs2, stronger effect = lower value 1.01 | locus YAL030W, strain snc1, stronger effect = lower value 1.01 | locus YBL061C, strain skt5, stronger effect = lower value 1.01 | locus YBR009C, strain hhf1, stronger effect = lower value 1.01 | locus YBR021W, strain FUR4, stronger effect = lower value 1.02 | locus YBR023C, strain chs3, stronger effect = lower value 1.01 | locus YBR171W, strain sec66, stronger effect = lower value 1 | locus YBR229C, strain ROT2, stronger effect = lower value 1 | locus YBR231C, strain swc5, stronger effect = lower value 1.01 | locus YBR279W, strain paf1, stronger effect = lower value 1.01 | locus YCL011C, strain gbp2, stronger effect = lower value 1.02 | locus YCL016C, strain dcc1, stronger effect = lower value 1.01 | locus YCL029C, strain bik1, stronger effect = lower value 1.03 | locus YCL061C, strain MRC1, stronger effect = lower value 1.01 | locus YCL069W, strain vba3, stronger effect = lower value 1.01 | locus YCR088W, strain abp1, stronger effect = lower value 1.01 | locus YDL005C, strain med2, stronger effect = lower value 1.01 | locus YDL035C, strain GPR1, stronger effect = lower value 1.01 | locus YDL040C, strain nat1, stronger effect = lower value 1.01 | locus YDL074C, strain BRE1, stronger effect = lower value 1.02 | locus YDL101C, strain DUN1, stronger effect = lower value 1.02 | locus YDL185W, strain tfp1, stronger effect = lower value 1.03 | locus YDL192W, strain arf1, stronger effect = lower value 1.02 | locus YDR001C, strain nth1, stronger effect = lower value 1 | locus YDR069C, strain doa4, stronger effect = lower value 1.03 | locus YDR101C, strain arx1, stronger effect = lower value 0.983 | locus YDR137W, strain rgp1, stronger effect = lower value 0.929 | locus YDR159W, strain sac3, stronger effect = lower value 1.02 | locus YDR162C, strain NBP2, stronger effect = lower value 0.997 | locus YDR195W, strain ref2 1.02 | locus YDR297W, strain sur2, stronger effect = lower value 1.02 | locus YDR318W, strain mcm21, stronger effect = lower value 1.03 | locus YDR334W, strain swr1, stronger effect = lower value 1.01 | locus YDR335W, strain msn5, stronger effect = lower value 1.01 | locus YDR388W, stronger effect = lower value 1.02 | locus YDR392W, strain spt3, stronger effect = lower value 0.812 | locus YDR502C, strain sam2, stronger effect = lower value 1.03 | locus YEL003W, strain gim4, stronger effect = lower value 1.02 | locus YEL037C, strain rad23, stronger effect = lower value 1.01 | locus YEL061C, strain CIN8 (second series), stronger effect = lower value 1.02 | locus YER015W, strain faa2, stronger effect = lower value 1.01 | locus YER016W, strain bim1, stronger effect = lower value 1.01 | locus YER110C, stronger effect = lower value 1.03 | locus YER111C, strain swi4, stronger effect = lower value 1.01 | locus YER155C, strain BEM2 (second series), stronger effect = lower value 1.03 | locus YER155C, strain BEM2, stronger effect = lower value 1.02 | locus YER167W, strain BCK2, stronger effect = lower value 1.01 | locus YFR010W, strain ubp6, stronger effect = lower value 1.01 | locus YGL078C, strain dbp3, stronger effect = lower value 1.04 | locus YGL086W, strain mad1, stronger effect = lower value 1.01 | locus YGL167C, strain pmr1, stronger effect = lower value 1.02 | locus YGL173C, strain kem1, stronger effect = lower value 1.01 | locus YGL227W, strain vid30, stronger effect = lower value 1.03 | locus YGL240W, strain doc1, stronger effect = lower value 1.01 | locus YGL248W, strain PDE1, stronger effect = lower value 1.01 | locus YGL253W, strain hxk2, stronger effect = lower value 1.01 | locus YGR078C, strain PAC10, stronger effect = lower value 1.03 | locus YGR135W, strain pre9, stronger effect = lower value 1.05 | locus YGR252W, strain gcn5, stronger effect = lower value 1.05 | locus YHR013C, strain ard1, stronger effect = lower value 1 | locus YHR027C, strain rpn1, stronger effect = lower value 1.01 | locus YHR030C, strain SLT2, stronger effect = lower value 1.01 | locus YHR079C, strain IRE1 (second series), stronger effect = lower value 1.02 | locus YHR094C, strain hxt1, stronger effect = lower value 1.01 | locus YHR129C, strain ARP1, stronger effect = lower value 1.01 | locus YHR142W, strain chs7, stronger effect = lower value 0.987 | locus YHR200W, strain rpn10, stronger effect = lower value 1 | locus YIL066C, strain RNR3, stronger effect = lower value 1 | locus YIL073C, strain SPO22, stronger effect = lower value 1.06 | locus YIL125W, strain kgd1, stronger effect = lower value 1 | locus YIR030C, strain dcg1, stronger effect = lower value 1.02 | locus YJL092W, strain hpr5, stronger effect = lower value 1.01 | locus YJL095W, strain BCK1 (second series), stronger effect = lower value 1.01 | locus YJL095W, strain BCK1, stronger effect = lower value 1.02 | locus YJL115W, strain asf1, stronger effect = lower value 1.01 | locus YJL129C, strain trk1, stronger effect = lower value 0.976 | locus YJL134W, strain LCB3, stronger effect = lower value 1.01 | locus YJL154C, strain vps35, stronger effect = lower value 1.01 | locus YJL164C, strain tpk1, stronger effect = lower value 1.01 | locus YJL166W, strain qcr8, stronger effect = lower value 1 | locus YJL168C, strain set2, stronger effect = lower value 1.02 | locus YJL187C, strain SWE1 (second series), stronger effect = lower value 1.05 | locus YJL187C, strain SWE1, stronger effect = lower value 1.01 | locus YJR075W, strain HOC1, stronger effect = lower value 1.02 | locus YKL009W, strain mrt4, stronger effect = lower value 1 | locus YKL068W, stronger effect = lower value 1.01 | locus YKL085W, strain MDH1 (second series), stronger effect = lower value 1.02 | locus YKL085W, strain MDH1, stronger effect = lower value 1.02 | locus YKL160W, strain elf1, stronger effect = lower value 1 | locus YKL190W, strain CNB1, stronger effect = lower value 1.01 | locus YKR001C, strain vps1, stronger effect = lower value 0.996 | locus YKR026C, strain gcn3, stronger effect = lower value 0.987 | locus YKR091W, strain srl3, stronger effect = lower value 1.01 | locus YLL001W, strain dnm1, stronger effect = lower value 1.02 | locus YLL026W, stronger effect = lower value 1.02 | locus YLL041C, strain sdh2, stronger effect = lower value 1.01 | locus YLR027C, strain aat2, stronger effect = lower value 1 | locus YLR039C, strain RIC1, stronger effect = lower value 0.957 | locus YLR058C, strain SHM2, stronger effect = lower value 1 | locus YLR102C, strain apc9, stronger effect = lower value 1 | locus YLR221C, strain rsa3, stronger effect = lower value 1.01 | locus YLR258W, strain gsy2, stronger effect = lower value 1.01 | locus YLR262C, strain YPT6 (second series), stronger effect = lower value 0.905 | locus YLR262C, strain YPT6, stronger effect = lower value 0.932 | locus YLR268W, strain sec22, stronger effect = lower value 0.995 | locus YLR320W, strain mms22, stronger effect = lower value 0.972 | locus YLR342W, strain FKS1, stronger effect = lower value 1.01 | locus YLR357W, strain rsc2, stronger effect = lower value 1.01 | locus YLR370C, strain arc18, stronger effect = lower value 1.01 | locus YLR371W, strain rom2, stronger effect = lower value 1.03 | locus YLR384C, strain iki3, stronger effect = lower value 0.999 | locus YLR418C, strain cdc73, stronger effect = lower value 1.06 | locus YML016C, strain PPZ1, stronger effect = lower value 1.02 | locus YML032C, strain rad52, stronger effect = lower value 0.995 | locus YML120C, strain ndi1, stronger effect = lower value 1.02 | locus YML124C, strain tub3, stronger effect = lower value 1.01 | locus YMR058W, strain fet3, stronger effect = lower value 1.01 | locus YMR078C, strain ctf18, stronger effect = lower value 1.03 | locus YMR125W, strain sto1, stronger effect = lower value 1.02 | locus YMR129W, stronger effect = lower value 1.01 | locus YMR205C, strain PFK2, stronger effect = lower value 0.996 | locus YMR223W, strain ubp8, stronger effect = lower value 1.02 | locus YMR231W, strain pep5, stronger effect = lower value 1.01 | locus YMR307W, strain GAS1, stronger effect = lower value 0.973 | locus YNL067W, strain RPL9B, stronger effect = lower value 1.02 | locus YNL071W, strain lat1, stronger effect = lower value 0.99 | locus YNL209W, strain ssb2, stronger effect = lower value 1.02 | locus YNL233W, strain BNI4, stronger effect = lower value 1.04 | locus YNL248C, strain rpa49, stronger effect = lower value 0.997 | locus YNL250W, strain rad50, stronger effect = lower value 1.07 | locus YNL271C, strain bni1, stronger effect = lower value 1.01 | locus YNL298W, strain CLA4, stronger effect = lower value 1.01 | locus YNL307C, strain MCK1, stronger effect = lower value 1.02 | locus YNL322C, strain KRE1 (second series), stronger effect = lower value 1.02 | locus YNL322C, strain KRE1, stronger effect = lower value 1.01 | locus YNR049C, strain mso1, stronger effect = lower value 1.02 | locus YNR052C, strain pop2, stronger effect = lower value 1.03 | locus YOL012C, strain htz1 1.04 | locus YOL147C, strain pex11, stronger effect = lower value 1.02 | locus YOR001W, strain rrp6, stronger effect = lower value 1.02 | locus YOR061W, strain CKA2, stronger effect = lower value 1 | locus YOR069W, strain VPS5, stronger effect = lower value 1.01 | locus YOR070C, strain gyp1, stronger effect = lower value 1 | locus YOR080W, strain dia2, stronger effect = lower value 1.01 | locus YOR083W, strain WHI5, stronger effect = lower value 1.01 | locus YOR106W, strain vam3, stronger effect = lower value 0.994 | locus YOR136W, strain idh2, stronger effect = lower value 0.997 | locus YOR144C, strain elg1, stronger effect = lower value 1.01 | locus YOR184W, strain ser1, stronger effect = lower value 0.992 | locus YOR265W, strain rbl2, stronger effect = lower value 1.01 | locus YOR270C, strain vph1, stronger effect = lower value 0.909 | locus YOR290C, strain snf2, stronger effect = lower value 0.963 | locus YOR316C, strain cot1, stronger effect = lower value 1.02 | locus YPL051W, strain arl3, stronger effect = lower value 0.994 | locus YPL055C, strain LGE1, stronger effect = lower value 1.04 | locus YPL078C, strain atp4, stronger effect = lower value 1 | locus YPL106C, strain sse1, stronger effect = lower value 1.05 | locus YPL240C, strain hsp82, stronger effect = lower value 1.01 | locus YPR119W, strain clb2, stronger effect = lower value 1.01 | locus YPR141C, strain kar3, stronger effect = lower value 1.02 | locus YPR163C, strain tif3, stronger effect = lower value 1 | locus YPR167C, strain met16, stronger effect = lower value 1.02 | strain wtn01, stronger effect = lower value 1
